Where “and” joins values, the source holds several entries; their conditions need not be identical. Equal entries are not always repeated. Some structures have more than one record in an assay (separate samples or runs), and their calls can disagree. Calls of active or inactive are those of the source. How the source made its calls: active means hit-call score of the fitted dose curve at least 0.9, where 1 is the maximum; inactive means score below 0.9.
Columns and labels:
Settings in all cases: mRNA level, 48 h; actives raise or lower the signal
[1] = read-out: Bcl-2 (BAX) gene, BAX (gene 581); experiment: LTEA_HepaRG_BAX: Life Technologies and Expression Analysis (LTEA) Assay for Bcl-2 (BAX) gene using HepaRG (AID 2283470)
Procedure, shortened: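 qRT-PCR read-out of BAX mRNA, normalized to three housekeeping genes, after 48 h chemical exposure of human HepaRG cells in serum-free induction medium; eight-point half-log series, top 100 uM, 0.5% DMSO vehicle; bidirectional fit versus DMSO.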

[2] = read-out: adenosine kinase (ADK) gene, ADK (gene 132); experiment: LTEA_HepaRG_ADK: Life Technologies and Expression Analysis (LTEA) Assay for adenosine kinase (ADK) gene using HepaRG (AID 2283471)
Procedure, shortened: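 HepaRG (human liver), 48 h chemical exposure, 8-pt half-log series, top 100 uM, 0.5% DMSO vehicle. Readout: ADK mRNA by qRT-PCR vs housekeeping genes; bidirectional curve fit relative to DMSO baseline.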

[3] = read-out: Alpha-fetoprotein (AFP) gene, AFP (gene 174); experiment: LTEA_HepaRG_AFP: Life Technologies and Expression Analysis (LTEA) Assay for Alpha-fetoprotein (AFP) gene using HepaRG (AID 2283472);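 on AC50: AFP transcript by TaqMan qRT-PCR normalized to ACTB GAPDH and POLR2A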
Procedure, shortened: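 qRT-PCR (Fluidigm TaqMan) readout of AFP transcript, normalized to three housekeeping genes, fitted bidirectionally against 0.5% DMSO baseline. HepaRG cells received chemicals for 48 h in serum-free induction medium, top concentration 100 uM, half-log steps.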

BCL2L11 (gene 10018) = experiment: LTEA_HepaRG_BCL2L11: Life Technologies and Expression Analysis (LTEA) Assay for Bcl-2 (BCL2L11) gene using HepaRG (AID 2283473)
Procedure, shortened: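 Cells were plated, cultured 48 h, switched to serum-free induction medium, then dosed in duplicate for 48 h at eight half-log concentrations up to 100 uM. Lysates underwent RNA isolation and TaqMan qRT-PCR; gain or loss versus DMSO was fitted.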

[4] = read-out: Apolipoprotein A-V (APOA5) gene, APOA5 (gene 116519); experiment: LTEA_HepaRG_APOA5: Life Technologies and Expression Analysis (LTEA) Assay for Apolipoprotein A-V (APOA5) gene using HepaRG (AID 2283474)
Procedure, shortened: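 Human liver HepaRG cells are treated 48 h with test chemicals (100 uM top, half-log dilutions, 0.5% DMSO). APOA5 mRNA induction or loss is measured by qRT-PCR relative to vehicle.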

[5] = read-out: Apoptosis regulator Bcl-2 (Homo sapiens) (UniProt P10415); experiment: LTEA_HepaRG_BCL2: Life Technologies and Expression Analysis (LTEA) Assay for Bcl-2 gene using HepaRG (AID 2283475);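 further: BCL2 transcript by TaqMan qRT-PCR normalised to ACTB GAPDH and POLR2A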
Procedure, shortened: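 qRT-PCR read-out (Fluidigm TaqMan) of BCL2 transcript, normalised to three housekeeping genes, after 48 h chemical exposure of HepaRG cells; 8-point half-log series, top 100 uM, 0.5% DMSO vehicle. Gain or loss of signal fitted relative to DMSO baseline.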

[6] = read-out: Bcl-2 (BID) gene, BID (gene 637); experiment: LTEA_HepaRG_BID: Life Technologies and Expression Analysis (LTEA) Assay for Bcl-2 (BID) gene using HepaRG (AID 2283476)
Procedure, shortened: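 HepaRG, 48 h exposure, 8-pt half-log series, top 100 uM, 0.5% DMSO vehicle, duplicates. Readout: BID mRNA by TaqMan qRT-PCR; housekeeping-normalized; bidirectional curve fit vs DMSO baseline.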

Caspase-3 (Homo sapiens) = Caspase-3 (Homo sapiens) (UniProt P42574); experiment: LTEA_HepaRG_CASP3: Life Technologies and Expression Analysis (LTEA) Assay for cysteine-aspartic acid protease (CASP3) using HepaRG (AID 2283477)
Sequence of Caspase-3 (Homo sapiens) (P42574 whole entry, looked up): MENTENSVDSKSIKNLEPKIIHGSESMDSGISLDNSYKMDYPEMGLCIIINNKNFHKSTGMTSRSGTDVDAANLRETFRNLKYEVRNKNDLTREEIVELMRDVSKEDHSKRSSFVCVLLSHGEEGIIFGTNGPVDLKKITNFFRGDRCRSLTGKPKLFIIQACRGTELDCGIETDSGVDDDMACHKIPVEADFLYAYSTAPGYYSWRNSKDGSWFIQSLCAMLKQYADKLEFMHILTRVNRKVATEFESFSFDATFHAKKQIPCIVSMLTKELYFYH
Procedure, shortened: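 In HepaRG liver cells dosed for 48 h at up to 100 uM (eight-point, duplicate), CASP3 expression changes are scored by qRT-PCR. Activity is fitted in both directions with 0.5% DMSO as baseline.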

[7] = read-out: Cytochrome P450 (CYP24A1), CYP24A1 (gene 1591); experiment: LTEA_HepaRG_CYP24A1: Life Technologies and Expression Analysis (LTEA) Assay for Cytochrome P450 (CYP24A1) using HepaRG (AID 2283478)
Procedure, shortened: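 Human liver HepaRG cultures receive each chemical for 48 h across an eight-point half-log series topping at 100 uM in 0.5% DMSO. Induction or suppression of CYP24A1 mRNA is scored relative to vehicle after housekeeping-gene normalization.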

[8] = read-out: Cytochrome P450 (CYP1A2), CYP1A2 (gene 1544); experiment: LTEA_HepaRG_CYP1A2: Life Technologies and Expression Analysis (LTEA) Assay for Cytochrome P450 (CYP1A2) using HepaRG (AID 2283479);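 on AC50: TaqMan qRT-PCR transcript level normalized to ACTB GAPDH and POLR2A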
Procedure, shortened: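 Assesses CYP1A2 mRNA in human HepaRG liver cells after 48 h chemical exposure at up to 100 uM. Values come from qRT-PCR with bidirectional curve fitting relative to DMSO.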

Measured: AC50

Sequence of Apoptosis regulator Bcl-2 (Homo sapiens) (P10415 whole entry, looked up): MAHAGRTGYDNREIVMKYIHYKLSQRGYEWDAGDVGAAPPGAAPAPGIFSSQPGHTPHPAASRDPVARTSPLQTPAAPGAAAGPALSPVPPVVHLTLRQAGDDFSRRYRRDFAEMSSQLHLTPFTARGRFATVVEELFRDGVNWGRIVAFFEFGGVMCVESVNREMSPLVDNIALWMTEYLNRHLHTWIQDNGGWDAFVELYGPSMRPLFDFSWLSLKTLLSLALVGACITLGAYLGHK

CNC(=O)Oc1ccccc1OC(C)C
inactive: all assays above

CC(C)OC(=O)Nc1cccc(Cl)c1
active: [6] 7.78 µM
not listed: [4]
inactive: all other assays above

CNC(=O)/C=C(\C)OP(=O)(OC)OC
not listed: [4]
inactive: all other assays above

CC(C)N(C(=O)COc1nnc(C(F)(F)F)s1)c1ccc(F)cc1
active: [3] 37.6 µM
not listed: [4]
inactive: all other assays above

N#Cc1c(Cl)c(Cl)c(Cl)c(C#N)c1Cl
active: [1] 23.9 µM | [8] 13.7 µM
inactive: all other assays above

O=S(=O)(O)C(F)(F)C(F)(F)C(F)(F)C(F)(F)C(F)(F)C(F)(F)C(F)(F)C(F)(F)F
inactive: [1] | [2] | [3] | BCL2L11 (gene 10018) | [4] | [6] | Caspase-3 (Homo sapiens) | [7]
active: [1] 50 µM and 48 µM | [2] 12.8 µM | [3] 77.9 µM and 80.1 µM and 75.8 µM | [4] 34.1 µM | [5] 50 µM and 65.5 µM and 48 µM | Caspase-3 (Homo sapiens) 22.1 µM | [7] 0.00316 µM | [8] 84.5 µM and 10.3 µM and 48 µM

Oc1cc(Cl)ccc1Oc1ccc(Cl)cc1Cl
active: [3] 51 µM | BCL2L11 (gene 10018) 51 µM | [6] 10.1 µM
inactive: [1] | [2] | [3] | BCL2L11 (gene 10018) | [5] | [6] | Caspase-3 (Homo sapiens) | [7] | [8]

CCC(C)(NC(=O)c1cc(Cl)c(C)c(Cl)c1)C(=O)CCl (configuration not stated)
active: [2] 92.1 µM | [3] 76 µM | [6] 82.9 µM | Caspase-3 (Homo sapiens) 92.4 µM | [8] 74.1 µM
inactive: [1] | BCL2L11 (gene 10018) | [5] | [7]

Clc1ccccc1-c1nnc(-c2ccccc2Cl)nn1
active: [8] 17.3 µM
not listed: [4]
inactive: all other assays above

ClC1C(Cl)C(Cl)C(Cl)C(Cl)C1Cl (configuration not stated)
inactive: [1] | [2] | [3] | BCL2L11 (gene 10018) | [4] | [5] | [6] | Caspase-3 (Homo sapiens) | [7] | [8]
active: [3] 19.5 µM

Oc1ccc(Cl)cc1Cc1ccccc1
active: [3] 82.5 µM and 90 µM
inactive: [1] | [2] | [3] | BCL2L11 (gene 10018) | [5] | [6] | Caspase-3 (Homo sapiens) | [7] | [8]

CCCN(CCC)c1c([N+](=O)[O-])cc(C(F)(F)F)cc1[N+](=O)[O-]
active: [8] 32.3 µM
not listed: [4]
inactive: all other assays above

O=C(O)CCCOc1ccc(Cl)cc1Cl
active: [2] 50.8 µM | [8] 73.8 µM
not listed: [4]
inactive: all other assays above

O=S1OCC2C(CO1)C1(Cl)C(Cl)=C(Cl)C2(Cl)C1(Cl)Cl (configuration not stated)
active: [3] 50 µM | [5] 84.7 µM | [8] 35.4 µM
not listed: [4]
inactive: all other assays above

Cc1[nH]c(=O)n(C(C)(C)C)c(=O)c1Cl
active: [8] 36.2 µM
inactive: all other assays above

CC(C)(C)C(O)/C(=C\c1ccc(Cl)cc1Cl)n1cncn1 (configuration not stated)
active: [1] 59.4 µM | [3] 19.8 µM | BCL2L11 (gene 10018) 79.8 µM | [4] 25.3 µM | [5] 21.8 µM
inactive: [2] | [6] | Caspase-3 (Homo sapiens) | [7] | [8]

CCc1ccc(C(=O)NN(C(=O)c2cc(C)cc(C)c2)C(C)(C)C)cc1
active: [3] 50 µM
not listed: [4]
inactive: all other assays above

CCC(C)Nc1c([N+](=O)[O-])cc(C(C)(C)C)cc1[N+](=O)[O-] (configuration not stated)
active: [3] 50 µM
not listed: [4]
inactive: all other assays above

CNC(=O)CSP(=S)(OC)OC
active: [8] 16.2 µM
not listed: [4]
inactive: all other assays above

O=C(O)C(F)(F)C(F)(F)C(F)(F)C(F)(F)C(F)(F)C(F)(F)C(F)(F)F
inactive: all assays above

CC1(c2ccc(Oc3ccccc3)cc2)OC(=O)N(Nc2ccccc2)C1=O (configuration not stated)
active: [1] 12.2 µM | [2] 73.7 µM | [3] 9.81 µM | BCL2L11 (gene 10018) 11.7 µM | [5] 9.6 µM | [8] 50.2 µM
inactive: [6] | Caspase-3 (Homo sapiens) | [7]
